# The list is not random: actives were taken first. Their share in the collection is about 19%.
# KB-3-1 tox: qHTS assay for MDR1-selective chemotherapeutics: Primary screen using the parental adenocarcinoma cell KB-3-1; 400,000 compounds, 1.4% hits; AID 1347075, 2019; Potency, µM (series often up to 46.1 µM), most hits filed as cytotoxic; KB-3-1 viability, CellTiter-Glo ATP luminescence, 72 h; note: nearly all actives have a fitted effect of over 60% in size
#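 Cells are dispensed, compounds pinned in, plates held at 37 °C for 72 h, then CellTiter-Glo is added and luminescence read after 10 minutes. Cell line: parental KB-3-1 in phenol-red-free DMEM, 10% FBS.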
# HT1080-NT tox: qHTS for induction of synthetic lethality in tumor cells producing 2HG: qHTS for the HT-1080-NT fibrosarcoma cell line; HT-1080-NT fibrosarcoma viability, CellTiter-Glo ATP luminescence, 48 h; AID 686970, 2013; 360,000 compounds, 1.6% hits; Potency, µM (top dose mostly 46.1 µM), for inactives: at the highest dose activity, negative = less viability, actives largely listed as cytotoxic;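 note: NT is the 2HG producing partner of a matched IDH1 knockdown line; 0% = DMSO-treated cells and -100% = media-only wells without cells; nearly all actives have a fitted effect of over 55% in size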
#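 Fibrosarcoma NT cells, 750 per well in 5% FBS RPMI, were exposed to compound for 48 hours. Viability: CellTiter-Glo luminescence.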
# HT1080 IDH1KD tx: qHTS for induction of synthetic lethality in tumor cells producing 2HG: qHTS for the HT-1080-IDH1KD cell line | Potency, µM (titrated, usually from 46.1 µM), without a hit: top-dose activity, negative = toxicity, hits mostly cytotoxic | HT-1080 IDH1 knockdown viability, ATP luminescence, 48 h | 360,000 compounds, 2% hits;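 note: 0% = DMSO wells and -100% = cell-free medium wells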
#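 IDH1KD HT-1080 cells, 750/well, RPMI + 5% FBS; compound pinned after 2 h settling; 48 h, 37 °C; CellTiter-Glo luminescence; % activity normalised to DMSO and no-cell wells; curves fitted, classed by r2 and efficacy.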
# TDP1 cell CPT: qHTS for Inhibitors of human tyrosyl-DNA phosphodiesterase 1 (TDP1): qHTS in cells in presence of CPT | chicken DT40 Tdp1-/-;hTDP1 cells + 20 nM CPT, ATP luminescence, 48 h | Potency, µM (doses to about 46.2 µM), without a hit: at the highest dose activity change, negative = growth inhibition, hits mostly inhibitors | 420,000 compounds, 12% hits | AID 686979, 2013; note: nearly all actives have a fitted effect of over 55% in size
#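 Cell growth measured by CellTiter-Glo luminescence after a minimum 48 h, 37 C compound exposure with 20 nM CPT in Tdp1-knockout DT40 cells stably expressing hTDP1, seeded 400/well; qHTS titration format.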
# KB-V1 cytotox: qHTS assay for MDR1-selective chemotherapeutics: Primary screen using the drug-selected MDR subline cells KB-V1; AID 1347076, 2019; 400,000 compounds, 3.4% hits; KB-V1 MDR cells viability, CellTiter-Glo, 72 h; Potency, µM (doses to about 46.1 µM), actives largely listed as cytotoxic; note: nearly all actives have a fitted effect of over 60% in size
#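 Drug-selected KB-V1 cells, grown in DMEM lacking phenol red with 10% FBS, receive compound titrations; after three days at 37 degrees C, surviving cell ATP is quantified by CellTiter-Glo luminescence and responses normalized and curve-fitted.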
# DT40 TDP1 no CPT: qHTS for Inhibitors of human tyrosyl-DNA phosphodiesterase 1 (TDP1): qHTS in cells in absence of CPT | Potency, µM (doses to about 46.2 µM), for inactives: at the top dose activity change, negative = growth inhibition, usual class: inhibitors | AID 686978, 2013 | 420,000 compounds, 15% hits | DT40 Tdp1-/- hTDP1 cells, no CPT, ATP luminescence, 48 h; note: nearly all actives have a fitted effect of over 55% in size
#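 Growth of hTDP1-complemented DT40 Tdp1-knockout cells is measured by ATP luminescence after at least 48 hr compound exposure at 37 °C, with DMSO substituting for the 20 nM CPT used in the parallel screen.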
# An asterisk follows results filed as active; i = inactive; ? = inconclusive; . = no result given; [ ] = another dose, or the depositor's remark. Calls come from the whole dose curve; as a rule, active = well fitted curve in the direction sought with a large enough effect; inconclusive = small, poorly fitted or top-dose-only effect, or another doubt; inactive = no such curve, though single readings can be large; an effect the other way counts as inactive or inconclusive. Unless noted, % is set by controls: 0 for no effect and ±100 for the full control effect; potency is the fitted concentration of half-maximal effect.
SMILES,KB-3-1 tox,HT1080-NT tox,HT1080 IDH1KD tx,TDP1 cell CPT,KB-V1 cytotox,DT40 TDP1 no CPT
O=C(N/N=C/c1cccs1)c1cc(-c2ccncc2)nc2ccccc12,?,-58%,-54%,0.58µM*,1.8µM*,0.58µM*
CCC1Sc2ccccc2N(CC(=O)NC2CCCC2)C1=O (stereo not given),i,-22%,9%[9.24 µM],-13%,i,-18%
CCN1C2=C(C(=O)CCC2)C(c2ccc(O)c(Br)c2)C2=C1CCCC2=O,i,-1%,-9%,?,i,-21%
O=C(c1ccco1)N1CCN(Cc2nc3ccccc3c(=O)n2-c2ccc(F)cc2)CC1,i,5%[9.24 µM],-14%,?,?,?
Cc1cc(Cl)ccc1OCCCC(=O)N1CCN(S(=O)(=O)c2ccccc2)CC1,i,8%,-1%,?,?,?
Cc1cccc(OCC(=O)N/N=C/c2cccn2C)c1,i,11%,16%,0%,i,-24%
CSc1cccc(NC(=O)NCc2cccc(CNC(=O)Nc3cccc(SC)c3)c2)c1,?,23µM*,?,?,i,?
CCOC(=O)N1CCN(C(=O)CN2C(=O)/C(=C\c3cccc(OC)c3)SC2=S)CC1,i,.,.,7.9µM*,i,8.9µM*
COc1ccc(CCNc2nc(SCc3ccccc3Cl)nc3ccccc23)cc1OC,.,.,.,8.2µM*,.,4.6µM*
CC1=CC(C)(C)N2C(=O)C3(SCC(=O)N3c3ccc(O)cc3)c3cc(C)cc1c32 (stereo not given),i,2%,1%,-5%,i,-1%
O=C(Nc1ccc(Cl)c(S(=O)(=O)N2CCOCC2)c1)[C@@H]1CCCN1C(=O)c1cccs1,.,2%,-3%,-3%,.,-8%
Cc1oc2ccc(NS(=O)(=O)c3cccc4cccnc34)cc2c1C(=O)OC(C)C,i,-16%,-12%,?,?,?
Cc1ccccc1OCc1nc2ccccc2n1Cc1ccccc1Cl,i,.,.,?,i,10µM*
Cc1cccc(-c2ccc3c(c2)C2CC3CCN2C)c1 (stereo not given),i,-15%,-4%,?,i,?
C#CCN(C[C@H]1[C@H](OC(=O)NC2CCCC2)[C@H](OC(=O)NC2CCCC2)C[C@@H](C(=O)OC)[C@H]1C(=O)OC)S(=O)(=O)c1ccc(C)cc1,?,-20%,-2%,13µM*,?,16µM*
O=c1c(-c2cccs2)nc2cncnc2n1Cc1ccc(F)cc1,.,.,.,8%,.,6%
Cc1ccc(C(=O)N2CCN(c3ccc(C(F)(F)F)cn3)CC2)o1,?,-1%,5%,?,21µM*,?
C[C@@H]1CN([C@@H](C)CO)C(=O)c2cc(C3=CCCCC3)cnc2O[C@H]1CN(C)C(=O)Nc1cccc(F)c1,i,-7%,-7%,-8%,i,-26%
O/C=c1\ccc2cccc3nc(C(F)(F)F)nc1c23,i,-25%,-9%,10µM*,i,21µM*
CCCCN(C(=O)c1cc(=O)[nH]c2ccccc12)c1c(N)n(CCCC)c(=O)[nH]c1=O,.,-3%,12%,-1%,.,2%
Cc1ccc2nc3c(cc(C(=O)NCc4ccco4)c(=N)n3Cc3ccco3)c(=O)n2c1,i,-5%,4%,?,i,21µM*
Nc1c(C(=O)Nc2ccc3c(c2)OCCO3)nnn1Cc1ccc(Br)cc1,i,-11%,-12%,-11%,i,-28%
Cn1nc(-c2ccc(Cl)cc2)c2cc(C(=O)NCCCN3CCOCC3)sc21,i,2%,-10%,16µM*,i,18µM*
Cc1cc(NC(=O)COc2ccc3c(C)c(C)c(=O)oc3c2)no1,i,11%,9%,0%,i,8%
CCO[C@@H]1OC(C(=O)NCc2ccccc2)=C[C@H](c2coc3ccccc3c2=O)[C@H]1CCCO,i,-8%,11%,-14%,i,-11%
SMILES,KB-3-1 tox,HT1080-NT tox,HT1080 IDH1KD tx,TDP1 cell CPT,KB-V1 cytotox,DT40 TDP1 no CPT
c1ccc(-c2nnc(NC3=NCCC3)o2)cc1,i,0%,-7%,-13%,i,-13%
Cc1ccccc1N=C(c1ccccc1)C1C(=O)c2ccccc2C1=O,?,?,?,10µM*,21µM*,10µM*
Cc1ccc(Cc2cnc(N3C(=N)SC(c4ccccc4)C3=O)s2)cc1 (stereo not given),i,-6%,-17%,16µM*,?,16µM*
CC(=O)N1N=C(c2ccc(C)cc2)OC1c1ccc(C(C)C)cc1 (stereo not given),i,3%,1%,-16%,?,-10%
Cc1cccc(N2CCN(C(=O)c3ccccn3)CC2C)c1 (stereo not given),i,?,17%,?,?,-18%
CC(C)(C)NC(=S)NNC(=O)[C@H]1C[C@@H]1c1ccccc1,i,0%,-11%,?,i,?
O=C(Nc1ccc2ccccc2c1)c1cn(-c2ccccc2)nc1-c1cccs1,i,?,-18%,?,18µM*,?
Cc1nc(SCC(=O)NCc2ccco2)nc(C)c1C,i,1%,7%,7%,i,7%
O=C(COC(=O)/C=C/c1cccc(Cl)c1)Nc1cccc(S(=O)(=O)NC2=NCCC2)c1,i,2%,1%,-20%,i,8%
CN(C)S(=O)(=O)n1cnc([C@@H]2[C@@H]3C(=O)OC[C@@H]3C[C@]23N=CN(Cc2ccccc2)C3=O)c1,i,11%,16%,3%,i,-9%
Cc1nn2c3c(cnc2c1-c1ccc(Cl)cc1)C(=O)CC(c1ccco1)C3 (stereo not given),i,-1%,-2%,?,5.8µM*,-12%

# High-throughput results deposited in PubChem BioAssay by National Center for Advancing Translational Sciences (NCATS).
